SUMO Mot1 rescue = yeast Mot1-301 growth rescue at high temperature, primary screen, SUMOylation pathway inhibitor project, S. cerevisiae, ATP luminescence, 38.5C; 320,000 tested, 1% active; S. cerevisiae Mot1-301 growth rescue; percent above DMSO median, 100 means doubled; growth rescue, % at 18.8 µM; AID 2716, 2010;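 active = every valid replicate shows activation above 250% relative to neutral control wells; inactive = the rest, any valid replicate at or below 250%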;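 also: OY570 slx delta 5 strain wells were the positive control but not used for scaling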
CHT allo act = CHT positive allosteric modulators, primary screen, cell-based, membrane potential dye, choline EC20. High affinity choline transporter 1 (Homo sapiens), Q9GZV3. CHT-expressing cells; active compounds read high; LV-AA mutant CHT in HEK293 cells. B-score at 10 µM. 310,000 tested, 0.49% active. AID 488977, 2010;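 active = initial fluorescence not abnormally high and integrated response B-score, plate-corrected, over 3 SD above library mean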
Target sequence (Q9GZV3 whole entry, looked up): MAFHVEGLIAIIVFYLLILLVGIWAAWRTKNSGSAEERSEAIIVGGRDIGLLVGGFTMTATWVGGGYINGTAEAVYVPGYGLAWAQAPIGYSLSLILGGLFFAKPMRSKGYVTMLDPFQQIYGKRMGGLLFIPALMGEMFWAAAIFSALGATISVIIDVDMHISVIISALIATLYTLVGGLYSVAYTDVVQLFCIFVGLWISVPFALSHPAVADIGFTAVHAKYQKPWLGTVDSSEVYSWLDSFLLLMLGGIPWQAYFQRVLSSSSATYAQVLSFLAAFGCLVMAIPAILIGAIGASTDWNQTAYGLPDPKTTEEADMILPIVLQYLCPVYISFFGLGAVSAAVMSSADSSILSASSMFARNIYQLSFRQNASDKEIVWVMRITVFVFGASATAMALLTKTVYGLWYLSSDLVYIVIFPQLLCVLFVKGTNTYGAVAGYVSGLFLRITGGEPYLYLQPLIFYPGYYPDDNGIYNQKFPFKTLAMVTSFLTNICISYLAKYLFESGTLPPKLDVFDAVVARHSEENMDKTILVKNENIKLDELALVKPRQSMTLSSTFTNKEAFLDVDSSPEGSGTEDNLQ
NALP3 yeast inh = NALP3 inflammasome inhibitors in reconstituted yeast, primary screen, luminescence, uHTS. Yeast reconstituted NLRP3/ASC/caspase-1, beta-gal luminescence, 24 h. inhibition, % at 10 µM. 330,000 tested, 0.39% active;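 active = inhibition of 50% or more; inactive = inhibition below 50%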;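 also: plate controls were induced DMSO wells for no effect and uninduced yeast grown without galactose for full effect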
NALP1 inh = NALP1 inflammasome inhibitors in reconstituted yeast, colorimetric, S. cerevisiae, triplicate retest; S. cerevisiae NALP1/ASC/caspase-1 growth, X-gal OD620, 72 h; inhibition, % at 10 µM; 280,000 tested, 0.61% active; in the data active = inhibition mostly above about 24%, no sharp cut-off; inactive = mostly below about 32%
CHT inh = inhibitors of human choline transporter CHT; High affinity choline transporter 1 (Homo sapiens), Q9GZV3; CHT-expressing cells, membrane potential dye, choline response; active compounds read low; B-score at 10 µM; 310,000 tested, 0.86% active; AID 488975, 2010;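 active = B-score over 3 SD under the library average, and starting fluorescence ratio not unusually high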;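 also: choline stimulus applied at its EC90 after an EC20 pre-addition; B-score computed on integrated fluorescence ratio after choline addition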
A1 inh = caspase 3/7 activation in MEF A1-2A-BIM cells, primary screen, A1 inhibitor project, cell-based, luminescence, HTS; Caspase-Glo 3/7 luminescence, 3 h; percent of clofoctol response, vehicle zero; caspase activation, % (test concentration not listed); 330,000 tested, 0.066% active;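 active = over half of replicate activation scores above 10%, or exactly half above 10 with the replicate mean above 10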
CHT act confirm = CHT activators, confirmation, cell-based, membrane potential dye, duplicate; shares compounds with CHT allo act; CHT-expressing cells, membrane potential dye fluorescence (FDSS); % of choline EC20–EC90 response window; HEK293 expressing CHT LV-AA mutant; choline added at its EC20; activation, % at 10 µM; 2,500 tested, 91% active; AID 504833, 2011;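 active = primary screen active, with duplicate mean activation above negative control mean plus 3 SD, cut at about 11% in these data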
HEK293 MP dye = membrane potential response in parental HEK293 cells, counter-screen for CHT activator project, cell-based, membrane potential dye | shares compounds with CHT allo act | membrane potential dye fluorescence (FDSS); measured after EC20 choline addition | ratio readout change at 10 µM, hits read low | 2,500 tested, 62% active;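 active = duplicate-averaged ratio beyond 3 SD from buffer wells, up or down, though filed actives are nearly all decreases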
The depositor's hits bear a star; i = inactive; . = no result given. This is a sample that favours compounds with a hit; in the whole collection about 3% have one here.

SMILES	SUMO Mot1 rescue	CHT allo act	NALP3 yeast inh	NALP1 inh	CHT inh	A1 inh	CHT act confirm	HEK293 MP dye
NCCCC[C@H]1CN=C(N)N1CCC12CC3CC(CC(C3)C1)C2	21	8.5*	25	.	i	1	54*	-58*
CC(=O)c1c(C)nc2ccccc2c1N	46	8.6*	12	3	i	2	56*	-44*
O=c1cc(CN2CCN(CCO)CC2)c2cc3c(cc2o1)CCC3	-2	i	-2	16	i	-1	46*	-44*
COc1ccc(-c2nnn(CC(=O)NCc3ccc4c(c3)OCO4)n2)cc1OC	-15	i	2	1	i	0	.	.
CCOc1cc(NC(=O)C(C)C)c(OCC)cc1NC(=O)Nc1ccccc1	-14	i	16	16	i	1	.	.
CCOC(=O)Cn1c2c(c(=N)c3c1CCC3)CCCC2	-2	i	3	30	i	1	42*	-34*
Cc1ccc(C)c(-c2[nH]ncc2CN2CCCC(CO)(Cc3ccccc3C)C2)c1 (configuration not stated)	3	6.4*	-9	17	i	1	17*	i
CCOc1cc(S(=O)(=O)NCc2ccccc2)ccc1Br	20	i	15	6	i	1	.	.
CCOC(=O)Cn1c(C)cc(=O)c2cccc(C)c21	-5	i	17	0	i	0	53*	-74*
COc1ccc(CCN=C(N)Nc2nc(C)cc(C)n2)cc1	16	6.5*	4	6	i	1	50*	-41*
CCOC(=O)N1CCC(N2CCCC(C(=O)c3ccccc3OC)C2)CC1 (configuration not stated)	-7	i	4	-4	i	0	.	.
C/C=C/C=C/[C@H]1Cc2cc(O)cc(O)c2O1	-5	i	-8	-10	i	0	.	.
COc1ccc(NC(=O)c2cccc(Oc3ccc([N+](=O)[O-])cc3Cl)c2)cc1	3	i	28	26	i	0	.	.
CC(=O)c1cc(F)c(N2CCCC2)cc1C	16	i	45	33	i	0	.	.
CCCCCCCn1c2c(c(=N)c3ccccc31)CCC2	2	17*	4	24	i	0	75*	-43*
CC(=O)NS(=O)(=O)c1ccc(NC(=O)c2ccc(S(=O)(=O)N3CCCC3)cc2)cc1	11	.	23	.	.	0	.	.
O=C(NC1CCCCC1)c1cc2c(cc1Cl)N1CCCCCC1=NS2(=O)=O	.	.	-6	.	.	.	.	.
CCO[C@H]1OC(C(=O)NCc2nc3ccccc3[nH]2)=C[C@@H](c2ccccc2)[C@@H]1CCCO	5	i	6	8	i	1	.	.
N/C(=N\OC(=O)CC1CCCCC1)c1ccc(Br)cc1	1	i	23	2	i	0	.	.
CNC(=O)c1cc2cc(Br)ccc2s1	1	i	7	9	i	0	.	.
Cc1onc(-c2c(F)cccc2Cl)c1C(=O)Nc1nccs1	264	i	-5	21	i	0	.	.
O=C(O)c1ccc(NS(=O)(=O)c2ccc(N3C(=O)CCC3=O)cc2)cc1	17	i	30	13	i	0	.	.
C/C(CCC(C)C)=N\Nc1cc(C)c2ccccc2n1	-16	7.4*	8	-18	i	0	52*	i
Cc1cc[n+](CC(=O)c2ccccc2)c2ccccc12	-19	6.6*	7	-20	i	0	34*	-36*
Fc1ccc(C(CCNCc2ccccn2)c2ccc(Cl)cc2)cc1 (configuration not stated)	6	i	19	7	i	1	16*	i
SMILES	SUMO Mot1 rescue	CHT allo act	NALP3 yeast inh	NALP1 inh	CHT inh	A1 inh	CHT act confirm	HEK293 MP dye
O=C(O)c1ccccc1/C=N/NC(=O)C1CCCC1	-4	i	9	-24	i	0	.	.
CN(C(=O)c1ccc(OC2CCN(Cc3ccccn3)CC2)cc1)C1CCCCC1	86	i	25	2	i	-1	.	.
COc1cccc(C(=O)NCC(C)(C)SCc2ccc(F)cc2)c1	16	i	0	5	i	-1	.	.
COc1ccccc1NC(=O)CC(c1ccc(F)cc1)c1ccco1 (configuration not stated)	-26	i	-12	10	i	0	24*	i
O=c1oc2ccccc2cc1-c1cn2cccnc2n1	57	i	13	-4	i	-6	20*	-33*
Nc1nc(N2CCN(c3ccccn3)CC2)nc2ccccc12	395	i	6	13	i	-3	26*	-42*
Cc1cc(=O)n2c3ccccc3n(CC(O)CN3CCCC3)c2c1C#N (configuration not stated)	19	6.9*	14	20	i	0	52*	-46*
O=c1/c(=C/c2ccccn2)sc2n1CN(c1ccccc1)CN=2	5	i	5	30	i	0	.	.
Cc1c(N)ccc(-n2nc3ccccc3n2)c1C	6	i	17	.	i	-1	.	.
O=C1CCC(c2ccc(-n3ccnc3)cc2)=NN1	-7	7.3*	15	.	i	0	23*	-28*
Cc1cc(=O)[nH]c2c1c(C)nn2-c1ccccc1	-9	i	3	14	i	-1	.	.
COc1ccccc1N(Cc1ccccc1)S(=O)(=O)c1cccc(C(=O)N2CCCCC2)c1	5	.	23	.	.	-1	.	.
O=C1NC2(CCCCC2)CO1	10	i	16	6	i	1	.	.

Screening data: PubChem, several laboratories
